Source: PubChem BioAssay (EPA / NIEHS)
“And” between values parts separate entries of the source, which are not always exact repeats. Equal values may be shown once. The source made the active and inactive calls. How the source made its calls: active means hit-call score of the fitted dose curve at least 0.9, where 1 is the maximum; inactive means score below 0.9.

Key:
[1] = BSK_hDFCGF_SRB: Viability Assessment in the BioMAP Diversity Plus: hDFCGF Assay (AID 2283061); conditions: primary human foreskin fibroblasts;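 further: cells exposed to compound for 24 h before the read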
How it was run: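 Human foreskin primary fibroblasts were treated with compound and assessed 24 h after dosing. Total protein was measured by sulforhodamine B staining (0.1% SRB after 10% TCA fixation, 560 nm read) as a cytotoxicity marker, with bidirectional fitting against DMSO baseline.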

[2] = read-out: TIMP metallopeptidase inhibitor 1 (TIMP1), TIMP1 (gene 7076); test: BSK_hDFCGF_TIMP1: BioMAP Diversity Plus: hDFCGF Assay for TIMP metallopeptidase inhibitor 1 (TIMP1) Biomarker Activity (AID 2283062); conditions: primary human foreskin fibroblasts; actives raise or lower the signal
How it was run: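 Primary human foreskin fibroblasts in the hDFCGF system were dosed with compound for 24 h, then TIMP-1 was measured by ELISA. Activity was fitted bidirectionally relative to DMSO control; parallel SRB staining assessed cytotoxicity.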

[3] = read-out: Matrix Metallopeptidase 1 (MMP1), MMP1 (gene 4312); test: BSK_hDFCGF_MMP1: BioMAP Diversity Plus: hDFCGF Assay for Matrix Metallopeptidase 1 (MMP1) Biomarker Activity (AID 2283064); conditions: primary human foreskin fibroblasts; actives raise or lower the signal
How it was run: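 ELISA read-out of MMP1 from human foreskin fibroblasts (primary skin cells), 24 h post-dose. Gain or loss of signal was fitted bidirectionally versus DMSO negative control; cytotoxicity was checked by SRB in parallel cultures.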

[4] = read-out: Vascular cell adhesion molecule 1 (VCAM1), VCAM1 (gene 7412); test: BSK_hDFCGF_VCAM1: BioMAP Diversity Plus: hDFCGF Assay for Vascular cell adhesion molecule 1 (VCAM1) Biomarker Activity (AID 2283065); conditions: primary human foreskin fibroblasts; actives raise or lower the signal
How it was run: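 Primary human foreskin fibroblasts (hDFCGF system) were dosed with chemical and VCAM-1 was measured by ELISA 24 h later. Bidirectional curve fitting used DMSO as negative control and activity baseline.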

[5] = read-out: Plasminogen activator inhibitor-1 (PAI1), SERPINE1 (gene 5054); test: BSK_hDFCGF_PAI1: BioMAP Diversity Plus: hDFCGF Assay for Plasminogen activator inhibitor-1 (PAI1) Biomarker Activity (AID 2283066); conditions: primary human foreskin fibroblasts; actives raise or lower the signal
How it was run: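 ELISA readout of PAI-1 from primary human skin fibroblast cultures, 24 h after compound addition. Gain or loss of signal was fitted bidirectionally against DMSO baseline.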

[6] = read-out: Intercellular Adhesion Molecule 1 (ICAM1), ICAM1 (gene 3383); test: BSK_KF3CT_ICAM1: BioMAP Diversity Plus: KF3CT Assay for Intercellular Adhesion Molecule 1 (ICAM1) Biomarker Activity (AID 2283067); conditions: primary human keratinocytes with fibroblasts; actives raise or lower the signal
How it was run: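 Human keratinocyte plus foreskin fibroblast primary co-culture was exposed to chemical for 24 h. ICAM-1 was then quantified by ELISA, and the data were fit bidirectionally against DMSO as the negative control and baseline.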

[7] = read-out: Interferon-gamma inducible Protein 10 (IP10), CXCL10 (gene 3627); test: BSK_KF3CT_IP10: BioMAP Diversity Plus: KF3CT Assay for Interferon-gamma inducible Protein 10 (IP10) Biomarker Activity (AID 2283068); conditions: primary human keratinocytes with fibroblasts; actives raise or lower the signal
How it was run: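 In a primary skin co-culture of keratinocytes and fibroblasts, IP-10 is quantified by ELISA at 24 h after dosing. SRB staining of parallel wells monitors overt toxicity. Curves are fitted both directions against DMSO.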

[8] = BSK_KF3CT_SRB: Viability Assessment in the BioMAP Diversity Plus: KF3CT Assay (AID 2283069); conditions: primary human keratinocytes with fibroblasts
How it was run: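 SRB read-out at 560 nm (0.1% stain, TCA-fixed cells) gauges overt cytotoxicity in a human skin keratinocyte–fibroblast co-culture 24 h post-dosing. Signal change was fitted bidirectionally relative to DMSO control.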

[9] = read-out: Interleukin-1 alpha (IL1a), IL1A (gene 3552); test: BSK_KF3CT_IL1a: BioMAP Diversity Plus: KF3CT Assay for Interleukin-1 alpha (IL1a) Biomarker Activity (AID 2283070); conditions: primary human keratinocytes with fibroblasts; actives raise or lower the signal
How it was run: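 Primary skin co-culture (keratinocytes, foreskin fibroblasts), 24 h exposure; ELISA for IL-1a; bidirectional curve fit vs DMSO.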

[10] = read-out: TIMP metallopeptidase inhibitor 2 (TIMP2), TIMP2 (gene 7077); test: BSK_KF3CT_TIMP2: BioMAP Diversity Plus: KF3CT Assay for TIMP metallopeptidase inhibitor 2 (TIMP2) Biomarker Activity (AID 2283071); conditions: primary human keratinocytes with fibroblasts; actives raise or lower the signal
How it was run: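 ELISA readout of TIMP-2 in keratinocyte plus foreskin fibroblast co-cultures (human skin primary cells), 24 h post-dose. Gain or loss of signal fitted relative to DMSO.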

[11] = read-out: C-C motif chemokine 2 (Homo sapiens) (UniProt P13500); test: BSK_KF3CT_MCP1: BioMAP Diversity Plus: KF3CT Assay for Monocyte Chemoattractant Protein 1 (MCP1/CCL2) Biomarker Activity (AID 2283073); conditions: primary human keratinocytes with fibroblasts; actives raise or lower the signal
How it was run: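 Human keratinocyte plus foreskin fibroblast primary co-culture exposed to chemical for 24 h. MCP-1 levels measured by ELISA. Bidirectional curve fitting relative to DMSO negative control as baseline.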

[12] = read-out: Matrix Metallopeptidase 9 (MMP9), MMP9 (gene 4318); test: BSK_KF3CT_MMP9: BioMAP Diversity Plus: KF3CT Assay for Matrix Metallopeptidase 9 (MMP9) Biomarker Activity (AID 2283074); conditions: primary human keratinocytes with fibroblasts; actives raise or lower the signal;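 on AC50: MMP9 protein level quantified by ELISA in the co-culture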
How it was run: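 ELISA read-out of MMP-9 at 24 h post-dosing in a co-culture of human skin keratinocytes and foreskin fibroblasts. Gain or loss of signal was fitted in both directions against DMSO.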

[13] = read-out: urokinase plasminogen activator (uPA), PLAU (gene 5328); test: BSK_KF3CT_uPA: BioMAP Diversity Plus: KF3CT Assay for urokinase plasminogen activator (uPA) Biomarker Activity (AID 2283075); conditions: primary human keratinocytes with fibroblasts; actives raise or lower the signal
How it was run: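 Skin co-culture (keratinocytes + foreskin fibroblasts), human primary; 24 h post-dose; uPA by ELISA; gain/loss fit vs DMSO baseline.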

[14] = read-out: E-selectin (Homo sapiens) (UniProt P16581); test: BSK_LPS_Eselectin: BioMAP Diversity Plus: LPS Assay for Eselectin Biomarker Activity (AID 2283077); conditions: primary human HUVEC with PBMC; actives raise or lower the signal
How it was run: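 Human umbilical vein endothelial cells co-cultured with peripheral blood mononuclear cells under LPS stimulation; E-selectin measured by ELISA 24 h after chemical dosing. Activity fitted bidirectionally against DMSO as negative control and baseline.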

[15] = read-out: Interleukin-8 (IL8), CXCL8 (gene 3576); test: BSK_LPS_IL8: BioMAP Diversity Plus: LPS Assay for Interleukin-8 (IL8) Biomarker Activity (AID 2283078); conditions: primary human HUVEC with PBMC; actives raise or lower the signal
How it was run: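 Human umbilical vein endothelial cells co-cultured with PBMC were stimulated with LPS; IL-8 levels were measured by ELISA 24 h after chemical dosing. Activity was fitted bidirectionally against DMSO as negative control and baseline.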

[16] = BSK_LPS_SRB: Viability Assessment in the BioMAP Diversity Plus: LPS Assay (AID 2283079); conditions: primary human HUVEC with PBMC;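 further: total protein by sulforhodamine B absorbance as a cytotoxicity measure; measured one day after compound addition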
How it was run: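 Human umbilical vein endothelial cells co-cultured with PBMC (LPS system) were dosed for 24 h. Total protein was stained with 0.1% sulforhodamine B after 10% TCA fixation, read at 560 nm, and fitted bidirectionally against DMSO baseline.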

[17] = read-out: Interleukin-1 alpha (IL1a), IL1A (gene 3552); test: BSK_LPS_IL1a: BioMAP Diversity Plus: LPS Assay for Interleukin-1 alpha (IL1a) Biomarker Activity (AID 2283080); conditions: primary human HUVEC with PBMC; actives raise or lower the signal
How it was run: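 Human umbilical vein endothelial cells co-cultured with peripheral blood mononuclear cells were LPS-stimulated and exposed to test chemicals for 24 h. IL-1 alpha was quantified by ELISA, with bidirectional curve fitting against DMSO as the negative control and baseline.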

[18] = read-out: Transforming growth factor beta 1 (TGFb1), TGFB1 (gene 7040); test: BSK_KF3CT_TGFb1: BioMAP Diversity Plus: KF3CT Assay for Transforming growth factor beta 1 (TGFb1) Biomarker Activity (AID 2283072); conditions: primary human keratinocytes with fibroblasts; actives raise or lower the signal
How it was run: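 Read-out: ELISA for TGF-b1 in keratinocyte/foreskin fibroblast human skin co-culture, 24 h after dosing; bidirectional curve fit vs DMSO baseline; gain or loss of signal scored.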

Measured: AC50

Sequence of E-selectin (Homo sapiens) (P16581 whole entry, looked up): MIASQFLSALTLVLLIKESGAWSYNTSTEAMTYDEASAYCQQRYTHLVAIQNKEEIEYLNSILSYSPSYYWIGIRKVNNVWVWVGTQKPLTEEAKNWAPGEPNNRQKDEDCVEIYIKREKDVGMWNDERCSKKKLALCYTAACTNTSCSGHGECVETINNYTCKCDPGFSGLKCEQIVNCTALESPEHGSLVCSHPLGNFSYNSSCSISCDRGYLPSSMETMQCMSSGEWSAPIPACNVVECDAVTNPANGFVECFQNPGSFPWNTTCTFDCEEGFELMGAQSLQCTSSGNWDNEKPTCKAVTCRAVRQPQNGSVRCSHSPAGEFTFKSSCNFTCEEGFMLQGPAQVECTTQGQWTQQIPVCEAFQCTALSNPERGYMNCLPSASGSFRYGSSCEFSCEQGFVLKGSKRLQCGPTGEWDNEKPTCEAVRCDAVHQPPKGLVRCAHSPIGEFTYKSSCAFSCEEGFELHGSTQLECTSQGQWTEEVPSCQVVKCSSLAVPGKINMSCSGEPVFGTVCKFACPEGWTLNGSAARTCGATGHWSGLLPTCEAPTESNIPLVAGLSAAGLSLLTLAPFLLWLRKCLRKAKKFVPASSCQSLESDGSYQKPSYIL

OC1OC[C@@H](O)[C@H](O)[C@H]1O (stereo partly specified)
not listed: [18]
inactive: all other assays above

c1ccc2sc(SN(C3CCCCC3)C3CCCCC3)nc2c1
active: [1] 4.26 µM | [5] 2.8 µM | [12] 888 nM
inactive: all other assays above

O=C(O)c1ccc([N+](=O)[O-])cc1
inactive: all assays above

N#Cc1ccc(CC(=NNC(=O)Nc2ccc(OC(F)(F)F)cc2)c2cccc(C(F)(F)F)c2)cc1
active: [10] 2.21 µM | [18] 463 nM
inactive: all other assays above

Nc1cc([N+](=O)[O-])ccc1O
active: [1] 1.16 µM and 826 nM
not listed: [18]
inactive: all other assays above

Cc1ccc(Nc2ccc(O)c3c2C(=O)c2ccccc2C3=O)cc1
active: [5] 1.61 µM
inactive: all other assays above
